Source: PubChem BioAssay (Tox21)
Results filed as inconclusive are left out. The source made the active and inactive calls. Unless noted, calls come from the whole dose curve; as a rule, active = well fitted curve in the direction sought with a large enough effect in the repeat runs; inconclusive = weak or mixed curves; inactive = no such curve, though single readings can be large; an effect the other way counts as inactive or inconclusive.

Assays:
[1] = qHTS assay to identify small molecule antagonists of the estrogen related receptor (ERR) signaling pathway from Tox21 library - cell viability counter screen (AID 1224834); note: nearly all actives have a fitted effect of over 30% in size; note: potency is the fitted concentration of half-maximal effect
Summary of the method: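 ERR reporter cells were plated 6 h before compound addition, then exposed to test compounds in DMSO for 17.5 h at 37 C. Viability was read as CellTiter-Fluor fluorescence after a 30-minute incubation at 37 C.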

[2] = target: Luciferin 4-monooxygenase (Photinus pyralis) (UniProt P08659); assay: qHTS assay to identify small molecule inhibitors of firefly luciferase (AID 1224835); note: nearly all actives have a fitted effect of over 25% in size
Sequence of Luciferin 4-monooxygenase (Photinus pyralis) (P08659 whole entry, looked up): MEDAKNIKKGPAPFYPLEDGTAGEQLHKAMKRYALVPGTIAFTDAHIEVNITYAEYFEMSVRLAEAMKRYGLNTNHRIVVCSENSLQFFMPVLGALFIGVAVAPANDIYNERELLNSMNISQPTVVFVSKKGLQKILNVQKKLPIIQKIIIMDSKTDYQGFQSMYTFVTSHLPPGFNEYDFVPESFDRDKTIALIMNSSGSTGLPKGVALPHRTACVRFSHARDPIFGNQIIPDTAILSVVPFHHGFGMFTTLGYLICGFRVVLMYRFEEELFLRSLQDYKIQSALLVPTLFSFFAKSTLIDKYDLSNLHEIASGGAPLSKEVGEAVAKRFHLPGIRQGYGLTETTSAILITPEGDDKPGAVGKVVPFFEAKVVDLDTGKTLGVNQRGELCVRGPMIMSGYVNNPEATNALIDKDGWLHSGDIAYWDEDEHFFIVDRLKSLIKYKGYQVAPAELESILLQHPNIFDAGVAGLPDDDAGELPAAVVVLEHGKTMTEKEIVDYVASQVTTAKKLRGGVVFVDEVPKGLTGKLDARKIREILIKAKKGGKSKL
Summary of the method: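 Inhibition of purified Photinus luciferase is measured by luminescence. Substrate levels (D-luciferin, ATP) sit at their KM values. Each compound is tested in a concentration series.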

[3] = qHTS assay to identify small molecule antagonists of the constitutive androstane receptor (CAR) signaling pathway - cell viability counter screen (AID 1224837); note: nearly all actives have a fitted effect of over 45% in size
Summary of the method: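 HepG2 cells stably expressing hCAR and a CYP2B6-2.2kb reporter were plated and pre-incubated 4 hr at 37 C/5% CO2, then given compounds at 15 concentrations plus 50 nM CITCO (final). After 23 hr, viability was read by CellTiter-Fluor fluorescence.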

[4] = target: Thyrotropin receptor (Homo sapiens) (UniProt P16473); assay: qHTS assay to identify small molecule agonists of the thyroid stimulating hormone receptor (TSHR) signaling pathway (AID 1224843; calls by dose curve; note: nearly all actives have a fitted effect of over 45% in size)
Sequence of Thyrotropin receptor (Homo sapiens) (P16473 whole entry, looked up): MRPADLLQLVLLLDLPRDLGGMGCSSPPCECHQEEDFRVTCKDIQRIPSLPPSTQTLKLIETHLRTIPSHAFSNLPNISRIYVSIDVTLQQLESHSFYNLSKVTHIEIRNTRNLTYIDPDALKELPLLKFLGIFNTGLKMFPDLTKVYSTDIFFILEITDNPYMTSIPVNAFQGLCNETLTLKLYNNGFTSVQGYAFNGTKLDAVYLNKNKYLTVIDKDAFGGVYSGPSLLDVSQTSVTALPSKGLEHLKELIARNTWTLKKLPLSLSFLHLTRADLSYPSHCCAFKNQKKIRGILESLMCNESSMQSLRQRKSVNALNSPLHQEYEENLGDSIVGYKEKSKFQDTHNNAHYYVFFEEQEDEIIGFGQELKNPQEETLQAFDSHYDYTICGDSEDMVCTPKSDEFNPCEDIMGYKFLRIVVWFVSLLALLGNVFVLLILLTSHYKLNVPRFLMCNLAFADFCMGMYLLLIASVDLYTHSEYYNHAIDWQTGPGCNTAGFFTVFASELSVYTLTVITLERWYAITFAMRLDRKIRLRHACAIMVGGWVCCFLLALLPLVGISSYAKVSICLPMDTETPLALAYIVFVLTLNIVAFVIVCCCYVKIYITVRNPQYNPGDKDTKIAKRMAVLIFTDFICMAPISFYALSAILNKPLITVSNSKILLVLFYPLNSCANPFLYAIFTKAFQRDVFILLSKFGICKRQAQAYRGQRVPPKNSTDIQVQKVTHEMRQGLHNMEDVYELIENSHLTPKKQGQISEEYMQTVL
Summary of the method: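 HEK293 cells stably bearing the thyrotropin receptor were plated at 800 cells/well and challenged with compound (30 min, RT). Accumulated cAMP was quantified via cAMP-d2 competing for cryptate-tagged antibody.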

[5] = qHTS assay to identify small molecule agonists of the hypoxia (HIF-1) signaling pathway - cell viability counter screen (AID 1224844; calls by dose curve; note: nearly all actives have a fitted effect of over 50% in size)
Summary of the method: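 HRE-bla ME-180 cells in medium with 0.5% dialyzed FBS were preincubated 5 hrs at 37C, exposed to compounds for 17 hrs, then viability was read as CellTiter-Glo luminescence after 30 min at room temperature, in the reporter wells.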

[6] = qHTS assay to identify small molecule agonists of the hypoxia (HIF-1) signaling pathway (AID 1224846; active = well fitted activation curve with a large enough effect in the signal ratio in the repeat runs, not every such curve was filed as active; the % refers to the signal ratio)
Summary of the method: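 HRE-bla ME-180 cells (beta-lactamase reporter under hypoxia response element) were plated at 2,000 cells/well in medium with 0.5% dialyzed FBS, rested 5 hrs, then given compounds in DMSO for 17 hrs at 37C, 5% CO2. Reporter induction was read with CCF4-AM FRET substrate.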

[7] = qHTS assay to identify small molecule agonists of H2AX - cell viability counter screen (AID 1224847; calls by dose curve; note: top concentration of the series differs between compounds; nearly all actives have a fitted effect of over 30% in size)
Summary of the method: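 We seed wild-type CHO-K1 cells overnight, treat them for 3 hr at 37C with compounds in 15-concentration series, and quantify remaining viability by CellTiter-Glo luminescence.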

[8] = qHTS RealTime-Glo MT Cell Viability Assay in HepG2 cells - 24 hour (AID 1224867); note: nearly all actives have a fitted effect of over 50% in size
Summary of the method: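 Tox21 10K library screened in qHTS format on HepG2 cells carrying RealTime-Glo reagents. Compounds were added after a 5 h preincubation, and the luminescent signal from continuous culture was measured repeatedly during 40 h treatment.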

[9] = qHTS RealTime-Glo MT Cell Viability Assay in HEK293 cells - 32 hour (AID 1224868); note: nearly all actives have a fitted effect of over 50% in size; note: potency is the fitted concentration of half-maximal effect
Summary of the method: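 Luminescence generated by NanoLuc from substrate produced by living HEK293 cells served as the viability signal. Each value reflects the reading at its stated time point during continuous 40 h compound exposure at 37 C.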

[10] = A CellTox Green Cytotoxicity Assay to monitor cytotoxicity in HEK293 cells - 0 hour (AID 1224869); note: nearly all actives have a fitted effect of over 50% in size
Summary of the method: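 HEK293 cells premixed with CellTox Green dye were seeded at 600 cells/well and left 5 h at 37 C/5% CO2 before pin transfer of 23 nL compound in DMSO. Fluorescence from dye bound to dead-cell DNA was read during 40 h treatment.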

[11] = qHTS RealTime-Glo MT Cell Viability Assay in HepG2 cells - 40 hour (AID 1224870); note: nearly all actives have a fitted effect of over 50% in size
Summary of the method: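 Real-time viability: cells seeded at 600 per well together with NanoLuc and cell-permeant prosubstrate, compounds added after 5 h incubation. Luminescence tracked at 0, 8, 16, 24, 32 and 40 h of exposure.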

[12] = qHTS assay to identify small molecule antagonists of the estrogen related receptor signaling pathway with the pleiotropic PPARgamma coactivator (PGC) from Tox21 10K library - cell viability counter screen (AID 1224840; active = well fitted cell-killing curve with a large enough effect in the repeat runs, not every such curve was filed as active; note: nearly all actives have a fitted effect of over 40% in size)
Summary of the method: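 PGC/ERR cells were seeded at 2,000 cells/well and left 6 hours at 37 C/5% CO2 before pin-tool addition of compounds in DMSO. After 17.5 hours at 37 C, CellTiter-Fluor was added and fluorescence read 30 minutes later.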

[13] = qHTS assay to identify small molecule agonists of H2AX (AID 1224845; active = well fitted activation curve with a large enough effect in the signal ratio in the repeat runs, not every such curve was filed as active; the % refers to the signal ratio; note: potency is the fitted concentration of half-maximal effect)
Summary of the method: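 Phospho-H2AX Ser139 measured by HTRF (ex 320 nm; em 665 and 620 nm) after 24 hr antibody incubation. Compounds, 15 concentrations, 0.76% DMSO, were applied to CHO-K1 cells for 3hr at 37C before lysis.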

[14] = qHTS assay to identify small molecule agonists of the estrogen related receptor (ERR) signaling pathway from Tox21 library (AID 1224849; calls by dose curve; note: nearly all actives have a fitted effect of over 15% in size); conditions: ERR reporter cell line, ONE-Glo luciferase, 18 h; at 92.4 µM (top of the series) unless noted
Summary of the method: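 ERR reporter cell line (NTP) seeded, rested 6 h at 37 C/5% CO2, then pinned with Tox21 compounds in DMSO. After 18 h at 37 C, ONE-Glo luciferase luminescence was read following 30 min at room temperature.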

[15] = target: Nuclear receptor subfamily 1 group I member 3 (Homo sapiens) (UniProt Q14994); assay: qHTS assay to identify small molecule agonists of the constitutive androstane receptor (CAR) signaling pathway (AID 1224839); note: nearly all actives have a fitted effect of over 15% in size
Sequence of Nuclear receptor subfamily 1 group I member 3 (Homo sapiens) (Q14994 whole entry, looked up): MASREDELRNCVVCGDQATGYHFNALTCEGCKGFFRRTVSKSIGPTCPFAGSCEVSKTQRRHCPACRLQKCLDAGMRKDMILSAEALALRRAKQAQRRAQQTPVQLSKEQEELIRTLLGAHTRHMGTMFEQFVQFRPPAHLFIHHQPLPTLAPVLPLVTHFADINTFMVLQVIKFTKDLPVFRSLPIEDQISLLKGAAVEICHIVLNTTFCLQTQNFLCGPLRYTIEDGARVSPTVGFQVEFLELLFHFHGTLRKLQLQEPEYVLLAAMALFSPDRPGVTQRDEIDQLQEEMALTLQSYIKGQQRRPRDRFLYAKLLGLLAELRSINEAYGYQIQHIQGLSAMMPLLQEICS
Summary of the method: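 A 15-concentration quantitative screen uses HepG2 cells co-transfected stably with human CAR and CYP2B6-2.2kb reporter. Treatment lasts 24 h with 0.75 uM PK11195 final present; ONE-Glo luminescence is the signal.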

[16] = qHTS assay to identify small molecule agonists of the estrogen related receptor signaling pathway with the pleiotropic PPARgamma coactivator (PGC) from Tox21 10K library (AID 1224842); note: nearly all actives have a fitted effect of over 15% in size
Summary of the method: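 Luminescence from One-Glo (30 min, room temperature) measured after PGC/ERR cells had 18 h at 37 C with pinned compound (23 nL in DMSO). Cells had been seeded at 2,000 per well and pre-incubated 6 h.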

[17] = qHTS assay to identify small molecule antagonists of the estrogen related receptor (ERR) signaling pathway from Tox21 library (AID 1224848); note: nearly all actives have a fitted effect of over 50% in size; note: potency is the fitted concentration of half-maximal effect
Summary of the method: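 Reading was by luminescence 30 min after ONE-Glo addition. Before that, ERR cells at 2,000 per well had rested 6 h at 37 C/5% CO2 and then received pin-tooled compounds in DMSO for 18 h at 37 C.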

[18] = qHTS assay to identify small molecule agonists of the constitutive androstane receptor (CAR) signaling pathway - cell viability counter screen (AID 1224836); note: nearly all actives have a fitted effect of over 45% in size
Summary of the method: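 Counter screen multiplexed with the CAR reporter readout: HepG2 cells co-transfected with hCAR and the CYP2B6-2.2kb construct receive a 15-concentration compound series and 0.75 uM PK11195 (final), then CellTiter-Fluor fluorescence is read after 23 h.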

[19] = qHTS assay to identify small molecule antagonists of the estrogen related receptor signaling pathway with the pleiotropic PPARgamma coactivator (PGC) from Tox21 10K library (AID 1224841; call rule not given here)
Summary of the method: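 PGC/ERR reporter cells were seeded at 2,000 cells/well and held 6 hours at 37 C/5% CO2 before pin-tool addition of compounds in DMSO. After 18 hours at 37 C, One-Glo was added and luminescence read after 30 minutes at room temperature.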

[20] = target: Nuclear receptor subfamily 1 group I member 3 (Homo sapiens) (UniProt Q14994); assay: qHTS assay to identify small molecule antagonists of the constitutive androstane receptor (CAR) signaling pathway (AID 1224838); note: nearly all actives have a fitted effect of over 40% in size
Summary of the method: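 HepG2 cells stably co-transfected with hCAR and a CYP2B6-2.2kb luciferase reporter were seeded 4 h before compound addition at 15 concentrations. Cells were stimulated with 50 nM CITCO (final) for 24 h at 37 C; luciferase luminescence was then read.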
% is set by controls: 0 for no effect and ±100 for the full control effect.

CC(=O)O[C@@H]1C(=O)O[C@@H]2[C@H]1OC(=O)[C@@H]2OC(C)=O
inactive: Potency [1] | Potency [2] | Potency [3] | Potency [4] | Potency [5] | outcome [6] | Potency [7] | Potency [8] | Potency [9] | Potency [10] | Potency [11]

CC(C)(C)C(=O)OCOP(=O)(COCCn1cnc2c(N)ncnc21)OCOC(=O)C(C)(C)C
active: Potency [13] 0.277 µM | Potency [9] 0.756 µM
inactive: Potency [1] | Potency [2] | Potency [12] | Potency [4] | outcome [6] | Potency [7] | activity change, positive = activation [14] -1.22% [at 42.5 µM] | Potency [8] | Potency [10] | Potency [11]

CCc1nn(C2CCCCC2)c2cc(C3(C#N)CCC(C(=O)O)CC3)ccc12 (stereo not given)
inactive: Potency [2] | Potency [15] | Potency [16] | Potency [4] | Potency [7] | activity change, positive = activation [14] -46.5% | Potency [8] | Potency [9] | Potency [10] | Potency [11]
active: Potency [1] 48.6 µM | Potency [17] 48.6 µM

CCCCOC(O)CC (stereo not given)
inactive: Potency [1] | Potency [2] | Potency [3] | Potency [12] | Potency [4] | Potency [13] | outcome [6] | Potency [8] | Potency [9] | Potency [10] | Potency [11]

Cc1ccccn1
inactive: Potency [1] | Potency [18] | Potency [3] | Potency [15] | Potency [12] | Potency [19] | Potency [5] | Potency [7] | Potency [17] | activity change, positive = activation [14] 1.44% | Potency [8] | Potency [9] | Potency [10] | Potency [11]

Cc1ccccc1N=Nc1ccc(N=Nc2c(O)ccc3ccccc23)c(C)c1
inactive: Potency [1] | Potency [18] | Potency [3] | Potency [20] | Potency [12] | Potency [19] | Potency [4] | Potency [5] | Potency [13] | outcome [6] | Potency [17] | activity change, positive = activation [14] 11.4% [at 42.5 µM] | Potency [8] | Potency [9] | Potency [10] | Potency [11]

CCCCCCCCCC=O
inactive: Potency [1] | Potency [2] | Potency [3] | Potency [12] | Potency [4] | Potency [5] | Potency [13] | outcome [6] | Potency [8] | Potency [9] | Potency [10] | Potency [11]

CCCCCC(CO)CCC (stereo not given)
inactive: Potency [1] | Potency [2] | Potency [3] | Potency [19] | Potency [4] | Potency [5] | Potency [13] | outcome [6] | Potency [7] | Potency [17] | activity change, positive = activation [14] 2.67% | Potency [8] | Potency [9] | Potency [10] | Potency [11]

CCCCCOC(=O)COc1cc(N2C(=O)C3=C(CCCC3)C2=O)c(F)cc1Cl
inactive: Potency [1] | Potency [2] | Potency [3] | Potency [12] | Potency [4] | Potency [5] | Potency [13] | outcome [6] | Potency [8] | Potency [9] | Potency [10] | Potency [11]

CC1(C)CCC(C)(C)c2cc(NC(=O)c3ccc(C(=O)O)cc3)ccc21
inactive: Potency [1] | Potency [18] | Potency [3] | Potency [15] | Potency [12] | Potency [4] | outcome [6] | Potency [8] | Potency [10] | Potency [11]
